The values that follow come from PubChem BioAssay (EPA / NIEHS).

The term AC50 denotes the concentration at which the activity in the assay is half-maximal.

Calls of active or inactive are those of the source. How the source made its calls: active means hit-call score of the fitted dose curve at least 0.9, where 1 is the maximum; inactive means score below 0.9.

Read-out in assay [1]: C-C motif chemokine 2 (Homo sapiens) (UniProt P13500)
The assay can be described thus: BSK_KF3CT_MCP1: BioMAP Diversity Plus: KF3CT Assay for Monocyte Chemoattractant Protein 1 (MCP1/CCL2) Biomarker Activity (AID 2283073). The following applies: primary human keratinocytes with fibroblasts; actives raise or lower the signal. In short, it runs like this:
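Biomarker MCP-1 is measured by ELISA in primary human keratinocytes co-cultured with foreskin fibroblasts, 24 h after chemical treatment; DMSO serves as the negative control and activity baseline.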

Read-out in assay [2]: Matrix Metallopeptidase 9 (MMP9), MMP9 (gene 4318)
The assay can be described thus: BSK_KF3CT_MMP9: BioMAP Diversity Plus: KF3CT Assay for Matrix Metallopeptidase 9 (MMP9) Biomarker Activity (AID 2283074).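 On AC50: MMP9 protein level quantified by ELISA in the co-culture.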 The following applies: primary human keratinocytes with fibroblasts; actives raise or lower the signal. In short, it runs like this:
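Human keratinocyte and foreskin fibroblast co-culture exposed to chemicals for 24 h; MMP9 biomarker measured by ELISA, bidirectional fitting relative to DMSO; cytotoxicity tracked by SRB total protein staining in parallel cultures.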

Read-out in assay [3]: urokinase plasminogen activator (uPA), PLAU (gene 5328)
The experiment in a line: BSK_KF3CT_uPA: BioMAP Diversity Plus: KF3CT Assay for urokinase plasminogen activator (uPA) Biomarker Activity (AID 2283075). The following applies: primary human keratinocytes with fibroblasts; actives raise or lower the signal. In short, it runs like this:
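Primary human keratinocyte/foreskin fibroblast co-culture exposed to chemical; uPA measured by ELISA at 24 h. Bidirectional fit versus DMSO, with parallel SRB total-protein staining for cytotoxicity.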

Read-out in assay [4]: CD40, CD40 (gene 958)
The assay can be described thus: BSK_LPS_CD40: BioMAP Diversity Plus: LPS Assay for CD40 Biomarker Activity (AID 2283076). The conditions noted are these: primary human HUVEC with PBMC; actives raise or lower the signal. In short, it runs like this:
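Using a multiplexed primary human co-culture (umbilical vein endothelium plus PBMC), CD40 was read by ELISA 24 h after dosing, with cytotoxicity tracked by sulforhodamine B staining of parallel cultures and activity fitted bidirectionally versus DMSO.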

Read-out in assay [5]: E-selectin (Homo sapiens) (UniProt P16581)
The experiment in a line: BSK_LPS_Eselectin: BioMAP Diversity Plus: LPS Assay for Eselectin Biomarker Activity (AID 2283077). The conditions noted are these: primary human HUVEC with PBMC; actives raise or lower the signal. In short, it runs like this: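 Dose chemical onto LPS-driven HUVEC/PBMC co-culture; after 24 h, run ELISA for E-selectin; fit up- and down-going responses relative to DMSO control.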

Read-out in assay [6]: Interleukin-8 (IL8), CXCL8 (gene 3576)
The experiment in a line: BSK_LPS_IL8: BioMAP Diversity Plus: LPS Assay for Interleukin-8 (IL8) Biomarker Activity (AID 2283078). The conditions noted are these: primary human HUVEC with PBMC; actives raise or lower the signal. In short, it runs like this: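 In this LPS system, chemical-treated human umbilical vein endothelium/PBMC co-cultures were harvested at 24 h for IL-8 ELISA.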

The nature of assay [7]: BSK_LPS_SRB: Viability Assessment in the BioMAP Diversity Plus: LPS Assay (AID 2283079).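 Further: total protein by sulforhodamine B absorbance as a cytotoxicity measure; measured one day after compound addition; fitted in both directions against DMSO so loss or gain of signal counts.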 The following applies: primary human HUVEC with PBMC. In short, it runs like this: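 Cytotoxicity endpoint in human endothelial–PBMC co-culture: 24 h exposure, then SRB (0.1%) staining, 560 nm read.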
Read-out in assay [8]: Interleukin-1 alpha (IL1a), IL1A (gene 3552)
The experiment in a line: BSK_LPS_IL1a: BioMAP Diversity Plus: LPS Assay for Interleukin-1 alpha (IL1a) Biomarker Activity (AID 2283080). The conditions noted are these: primary human HUVEC with PBMC; actives raise or lower the signal. In short, it runs like this: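 Primary human HUVEC and PBMC co-culture stimulated with LPS is dosed and harvested at 24 h. Both increases and decreases in ELISA-measured IL-1a are scored relative to DMSO.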

Read-out in assay [9]: Monocyte Chemoattractant Protein-1 (MCP1), CCL2 (gene 6347)
The assay can be described thus: BSK_LPS_MCP1: BioMAP Diversity Plus: LPS Assay for Monocyte Chemoattractant Protein-1 (MCP1) Biomarker Activity (AID 2283081).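 On AC50: secreted MCP-1 protein quantified by ELISA in culture supernatant.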 The conditions noted are these: primary human HUVEC with PBMC; actives raise or lower the signal. In short, it runs like this:
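Values derive from bidirectional fitting against DMSO of ELISA-measured MCP-1 in a human primary endothelial and mononuclear cell co-culture, 24 h after chemical addition under LPS activation.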

Assay [10] is described as follows: BSK_LPS_PGE2: BioMAP Diversity Plus: LPS Assay for Prostaglandin E2 (PGE2) Biomarker Activity (AID 2283082). The conditions noted are these: primary human HUVEC with PBMC; actives raise or lower the signal. In short, it runs like this: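 LPS-activated HUVEC/PBMC co-culture; cmpd dosed, 24 h; PGE2 by ELISA; bidirectional fit vs DMSO; SRB (0.1%, TCA-fixed, 560 nm) in parallel plates for overt cytotox.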

Read-out in assay [11]: Macrophage colony-stimulating factor (MCSF), CSF1 (gene 1435)
The experiment in a line: BSK_LPS_MCSF: BioMAP Diversity Plus: LPS Assay for Macrophage colony-stimulating factor (MCSF) Biomarker Activity (AID 2283083). The following applies: primary human HUVEC with PBMC; actives raise or lower the signal. In short, it runs like this:
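Bidirectional fit versus DMSO of ELISA-measured M-CSF in co-cultured human umbilical vein endothelial cells and PBMC, sampled 24 h after dosing.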

Read-out in assay [12]: Tumor necrosis factor (Homo sapiens) (UniProt P01375)
The experiment in a line: BSK_LPS_TNFa: BioMAP Diversity Plus: LPS Assay for Tumour Necrosis Factor alpha (TNFa) Biomarker Activity (AID 2283085). The following applies: primary human HUVEC with PBMC; actives raise or lower the signal. In short, it runs like this: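 Read-out is ELISA of TNFa in primary human endothelial cell–PBMC co-cultures at 24 h after compound. Activity in either direction was fitted against DMSO.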

Read-out in assay [13]: Vascular cell adhesion molecule 1 (VCAM1), VCAM1 (gene 7412)
The experiment in a line: BSK_LPS_VCAM1: BioMAP Diversity Plus: LPS Assay for Vascular cell adhesion molecule 1 (VCAM1) Biomarker Activity (AID 2283086). The following applies: primary human HUVEC with PBMC; actives raise or lower the signal. In short, it runs like this: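 HUVEC + PBMC co-culture, LPS system; compound 24 h; VCAM-1 by ELISA; bidirectional fit vs DMSO control; parallel SRB (0.1%, TCA-fixed, 560 nm) for cytotoxicity.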

Read-out in the next assay: CD38, CD38 (gene 952)
The assay can be described thus: BSK_SAg_CD38: BioMAP Diversity Plus: SAg Assay for CD38 Biomarker Activity (AID 2283087). The conditions noted are these: primary human HUVEC with PBMC; actives raise or lower the signal. In short, it runs like this:
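Human HUVEC plus PBMC co-culture stimulated with superantigen; CD38 measured by ELISA 24 h after chemical dosing. Fluorescence read-out, bidirectional fit against DMSO; cytotoxicity tracked in parallel by SRB and Alamar Blue.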

Read-out in assay [14]: CD40, CD40 (gene 958)
The assay can be described thus: BSK_SAg_CD40: BioMAP Diversity Plus: SAg Assay for CD40 Biomarker Activity (AID 2283088). The conditions noted are these: primary human HUVEC with PBMC; actives raise or lower the signal. In short, it runs like this:
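Endpoint derived by fitting increases or decreases versus DMSO controls. CD40 is detected by fluorescence ELISA in a human vascular co-culture of endothelium and PBMC at 24 h.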

Read-out in a further assay: CD69, CD69 (gene 969)
The experiment in a line: BSK_SAg_CD69: BioMAP Diversity Plus: SAg Assay for CD69 Biomarker Activity (AID 2283089).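 On AC50: cell surface CD69 protein quantified by ELISA with fluorescence detection.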 The conditions noted are these: primary human HUVEC with PBMC; actives raise or lower the signal. In short, it runs like this:
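Values derive from bidirectional fitting relative to DMSO vehicle. Cells: umbilical vein endothelium plus peripheral blood mononuclear cells, treated 24 h before fluorescent ELISA for CD69.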

Read-out in assay [15]: Monocyte Chemoattractant Protein-1 (MCP1), CCL2 (gene 6347)
The experiment in a line: BSK_SAg_MCP1: BioMAP Diversity Plus: SAg Assay for Monocyte Chemoattractant Protein-1 (MCP1) Biomarker Activity (AID 2283090). The conditions noted are these: primary human HUVEC with PBMC; actives raise or lower the signal. In short, it runs like this: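 MCP-1 levels in the endothelial–PBMC SAg co-culture were quantified by ELISA at 24 h post-dosing; both increases and decreases versus DMSO scored. Cytotoxicity monitored by SRB total protein in parallel cultures.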

Read-out in assay [16]: E-selectin (Homo sapiens) (UniProt P16581)
The assay can be described thus: BSK_SAg_Eselectin: BioMAP Diversity Plus: SAg Assay for Eselectin Biomarker Activity (AID 2283091). The following applies: primary human HUVEC with PBMC; actives raise or lower the signal. In short, it runs like this: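 Endpoint values derive from bidirectional fitting relative to DMSO, using ELISA-measured E-selectin in a human vascular co-culture (umbilical vein endothelium plus PBMC) sampled 24 h after dosing.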

Read-out in assay [17]: Monokine induced gamma interferon (MIG), CXCL9 (gene 4283)
The experiment in a line: BSK_SAg_MIG: BioMAP Diversity Plus: SAg Assay for Monokine induced gamma interferon (MIG) Biomarker Activity (AID 2283092). The conditions noted are these: primary human HUVEC with PBMC; actives raise or lower the signal. In short, it runs like this:
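Values reflect bidirectional fitting of ELISA-measured MIG against DMSO vehicle, taken 24 h after dosing of a co-culture of human umbilical vein endothelial cells and peripheral blood mononuclear cells.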

Chain of E-selectin (Homo sapiens) (P16581 whole entry, looked up): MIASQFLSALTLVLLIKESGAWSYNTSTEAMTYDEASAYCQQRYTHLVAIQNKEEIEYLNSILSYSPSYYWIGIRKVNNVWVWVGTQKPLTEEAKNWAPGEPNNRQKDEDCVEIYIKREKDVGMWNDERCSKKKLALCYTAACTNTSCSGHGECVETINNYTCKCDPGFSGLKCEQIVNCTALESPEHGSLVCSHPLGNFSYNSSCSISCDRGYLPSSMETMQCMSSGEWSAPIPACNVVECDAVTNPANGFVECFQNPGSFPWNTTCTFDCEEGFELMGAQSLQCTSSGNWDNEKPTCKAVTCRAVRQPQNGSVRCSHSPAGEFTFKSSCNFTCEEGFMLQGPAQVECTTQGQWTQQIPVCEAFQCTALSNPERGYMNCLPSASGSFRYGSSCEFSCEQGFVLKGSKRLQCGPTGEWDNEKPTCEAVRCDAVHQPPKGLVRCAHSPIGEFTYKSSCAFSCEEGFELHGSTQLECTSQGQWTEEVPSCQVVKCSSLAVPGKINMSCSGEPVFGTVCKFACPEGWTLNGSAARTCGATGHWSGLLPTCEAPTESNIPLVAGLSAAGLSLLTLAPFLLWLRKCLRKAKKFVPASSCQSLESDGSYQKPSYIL
Chain of Tumor necrosis factor (Homo sapiens) (P01375 whole entry, looked up): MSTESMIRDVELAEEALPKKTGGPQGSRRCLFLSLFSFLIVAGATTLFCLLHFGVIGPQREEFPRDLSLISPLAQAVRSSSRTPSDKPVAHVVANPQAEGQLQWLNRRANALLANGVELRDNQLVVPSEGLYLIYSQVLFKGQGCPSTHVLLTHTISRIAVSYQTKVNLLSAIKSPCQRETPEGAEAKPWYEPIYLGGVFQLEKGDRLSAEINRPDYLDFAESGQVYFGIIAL

As to `O=C(NCc1ncc(C(F)(F)F)cc1Cl)c1c(Cl)cccc1Cl`, the outcome in [1] is “inactive”; in [2], “inactive”; in assay [3], “inactive”; with CD40, CD40 (gene 958) [4], “inactive”; in assay [5], “inactive”; in assay [6], “inactive”. The result in assay [7], in assay [8], in [9], in assay [10], in assay [11] and in assay [12] was inactive. Besides, the outcome in assay [13] is “inactive”; with CD38, CD38 (gene 952) it was “inactive”; in the assay with CD40, CD40 (gene 958) [14], “inactive”; with CD69, CD69 (gene 969), “inactive”; in assay [15] it was “inactive”; in assay [16], “inactive”. Moreover, in assay [17], the result was inactive.

As to `O=P(O)(O)CCC(F)(F)C(F)(F)C(F)(F)C(F)(F)C(F)(F)C(F)(F)F`, the outcome was “inactive” in assay [1]; “inactive” in assay [2]; “inactive” in [3]; “inactive” with CD40, CD40 (gene 958) [4]; “inactive” in [5]; “inactive” in [6]. Moreover, the result in assay [7], in assay [8], in assay [9], in assay [10], in [11] and in [12] was inactive. The outcome is “inactive” in assay [13]; “inactive” with CD38, CD38 (gene 952); “inactive” with CD40, CD40 (gene 958) [14]; “inactive” with CD69, CD69 (gene 969); “inactive” in assay [15]; “inactive” in [16].

Regarding `COC1=CC(=O)C[C@@H](C)[C@]12Oc1c(Cl)c(OC)cc(OC)c1C2=O`, the figures for the half-maximal activity concentration (AC50) in assay [1] and in assay [2] were 0.119 µM (active) and 0.572 µM (active), respectively. Besides, the outcome was “inactive” in [3]; “inactive” in the assay with CD40, CD40 (gene 958) [4]; “inactive” in [5]; “inactive” in assay [6]; “inactive” in assay [7]; “inactive” in [8]. Moreover, the outcome was “inactive” in [9]; “inactive” in assay [10]; “inactive” in [11]; “inactive” in assay [12]; “inactive” in [13]; “inactive” with CD38, CD38 (gene 952). Moreover, the outcome was “inactive” with CD40, CD40 (gene 958) [14]; “inactive” with CD69, CD69 (gene 969); “inactive” in assay [15]; “inactive” in [16].

Consider `O=C(CCCN1CCC(O)(c2ccc(Cl)cc2)CC1)c1ccc(F)cc1`, for which the outcome was “inactive” in assay [1]; “inactive” in assay [2]; “inactive” in assay [3]; “inactive” with CD40, CD40 (gene 958) [4]; “inactive” in assay [6]; “inactive” in assay [7]. Besides, the outcome in [8] is “inactive”; in assay [10], “inactive”; in assay [11], “inactive”; in assay [12] it was “inactive”; in [13], “inactive”; with CD38, CD38 (gene 952), “inactive”. Further, the outcome in the assay with CD40, CD40 (gene 958) [14] was “inactive”; with CD69, CD69 (gene 969), “inactive”; in assay [15], “inactive”; in assay [16], “inactive”. The values for the AC50 in assay [5] and in assay [9] were 1.67 µM (active) and 29 µM (active), respectively.

Regarding `CCCCCCCCCCCCCCCCCC[N+](C)(C)Cc1ccccc1`, the AC50 in assay [1] was 6.52 µM (active); in assay [2], 2.75 µM (active); in [3], 2.95 µM (active); in the assay with CD40, CD40 (gene 958) [4], 2.74 µM (active); in assay [5], 2.87 µM (active); in [6] it was 5.17 µM (active). In addition, the AC50 in [7] was 2.66 µM (active); in assay [8], 2.71 µM (active); in [9] it was 2.97 µM (active); in assay [11] it was 2.73 µM (active); in assay [12] it was 3.58 µM (active); in assay [13], 3.09 µM (active). Besides, the AC50 was 2.73 µM (active) in the assay with CD38, CD38 (gene 952); 2.74 µM (active) with CD40, CD40 (gene 958) [14]; 2.73 µM (active) with CD69, CD69 (gene 969); 3.01 µM (active) in assay [15]; 4.86 µM (active) in assay [16]. Also, the outcome in assay [10] was inactive.
